{
  "source": "ChEMBL document CHEMBL3988442",
  "about": "“University of Dundee, Small-Polar-MMV Screening Library” (2021)",
  "tested_on": "Leishmania donovani",
  "assay": "Leishmania intramacrophage assay",
  "type": "functional, organism-based",
  "parameters": "scale not given: in the data most compounds retested in dose-response had high values",
  "note": "Out of some 69,000 compounds screened, about 1,000 (1.4%) showed an effect of 50% or more. The full list was thinned out, with strong results kept by preference.",
  "data": [
    {"smiles": "CCc1nc(CN(C)CC(=O)NC(C)C)cs1", "values": [
      {"measurement": "Percent Effect", "setting": "30.3 µM, […]", "value": 35.21, "unit": "%"}
    ]},
    {"smiles": "CCCc1cc(C(=O)N[C@@H](CO)[C@@H](O)c2ccccc2)n(C)n1", "values": [
      {"measurement": "Percent Effect", "setting": "30.3 µM, […]", "value": 0.7938, "unit": "%"}
    ]},
    {"smiles": "CCCc1cc(C(=O)N[C@H](C)[C@@H](O)c2ccc(O)cc2)n(C)n1", "values": [
      {"measurement": "Percent Effect", "setting": "30.3 µM, […]", "value": 13.63, "unit": "%"}
    ]},
    {"smiles": "CCCc1cc(C(=O)NC(C)c2ccccc2)n(C)n1", "note": "(stereo unspecified)", "values": [
      {"measurement": "Percent Effect", "setting": "30.3 µM, […]", "value": 52.97, "unit": "%"}
    ]},
    {"smiles": "CN(Cc1ccco1)C(=O)NCc1ccnc(SC(C)(C)C)c1", "values": [
      {"measurement": "Percent Effect", "setting": "30.3 µM, […]", "value": 10.46, "unit": "%"}
    ]},
    {"smiles": "CCn1cc(CNCc2ccc(C(=O)OC)cc2)c(C)n1", "values": [
      {"measurement": "Percent Effect", "setting": "30.3 µM, […]", "value": -10.67, "unit": "%"}
    ]},
    {"smiles": "CN(C)CC1(O)CCCN(C(=O)Cc2ccc(Cl)c(Cl)c2)C1", "note": "(stereo unspecified)", "values": [
      {"measurement": "Percent Effect", "setting": "30.3 µM, […]", "value": -2.799, "unit": "%"}
    ]},
    {"smiles": "Cc1nc(CN2CCc3nc(N4CCCC4)nc(NC(C)C)c3C2)cs1", "values": [
      {"measurement": "Percent Effect", "setting": "30.3 µM, […]", "value": 51.28, "unit": "%"}
    ]},
    {"smiles": "CC(C)Nc1nc(N2CCCC2)nc2c1CN(C(C)C)CC2", "values": [
      {"measurement": "Percent Effect", "setting": "30 µM, 30.03 µM", "value": -2.181, "unit": "%"}
    ]},
    {"smiles": "CCC(C)N1CCc2nc(N3CCCC3)nc(NC(C)C)c2C1", "note": "(stereo unspecified)", "values": [
      {"measurement": "Percent Effect", "setting": "30.3 µM, […]", "value": 35.6, "unit": "%"}
    ]},
    {"smiles": "CC(C)Nc1nc(N2CCCC2)nc2c1CN(C)CC2", "values": [
      {"measurement": "Percent Effect", "setting": "30.3 µM, […]", "value": 20.69, "unit": "%"}
    ]},
    {"smiles": "CC(C)Nc1nc(N2CCCC2)nc2c1CN(c1ncc(F)cn1)CC2", "values": [
      {"measurement": "Percent Effect", "setting": "30.3 µM, […]", "value": 60.7, "unit": "%"}
    ]},
    {"smiles": "Cc1nc(CN2CCc3nc(NC(C)C)nc(C)c3C2)cs1", "values": [
      {"measurement": "Percent Effect", "setting": "30.3 µM, […]", "value": 4.033, "unit": "%"}
    ]},
    {"smiles": "O=C(OCc1cccs1)c1cccc(C(=O)N2CCCC2)n1", "values": [
      {"measurement": "Percent Effect", "setting": "30.3 µM, […]", "value": 3.746, "unit": "%"}
    ]},
    {"smiles": "Cn1cc(-c2ncc3c(c2C(=O)O)CCN(Cc2ccco2)C3)cn1.O=C(O)C(F)(F)F", "values": [
      {"measurement": "Percent Effect", "setting": "30.3 µM, […]", "value": 10.3, "unit": "%"}
    ]},
    {"smiles": "Cc1ccc(C(=O)NCc2ccnc(N(C)C)c2)c(C)c1", "values": [
      {"measurement": "Percent Effect", "setting": "30.3 µM, […]", "value": 24.48, "unit": "%"}
    ]},
    {"smiles": "O=C(c1ccccn1)N1CCCC(c2ncncc2-c2ccncc2)C1", "note": "(stereo unspecified)", "values": [
      {"measurement": "Percent Effect", "setting": "30.3 µM, […]", "value": -13.38, "unit": "%"}
    ]},
    {"smiles": "O=C(O)C(F)(F)F.O=C1NCC[C@]12CN(CC1CCOCC1)C[C@H]2c1ccccc1", "values": [
      {"measurement": "Percent Effect", "setting": "30.3 µM, […]", "value": 7.927, "unit": "%"}
    ]},
    {"smiles": "Cc1cccc(CNC(=O)c2cccnc2N)c1", "values": [
      {"measurement": "Percent Effect", "setting": "30.3 µM, […]", "value": 26.02, "unit": "%"}
    ]},
    {"smiles": "Nc1ncccc1C(=O)NCc1cccc(Br)c1", "values": [
      {"measurement": "Percent Effect", "setting": "30.3 µM, […]", "value": 45.5, "unit": "%"}
    ]},
    {"smiles": "COc1cccc(CNC(=O)c2cccnc2N)c1", "values": [
      {"measurement": "Percent Effect", "setting": "30.3 µM, […]", "value": 50.32, "unit": "%"}
    ]},
    {"smiles": "COc1ccc(C(=O)NS(=O)(=O)c2cc(Cl)sc2Cl)cc1OC(F)F", "values": [
      {"measurement": "Percent Effect", "setting": "30.3 µM, […]", "value": 16.5, "unit": "%"}
    ]},
    {"smiles": "CCn1cc(NC(=O)NCC(c2ccsc2)N(C)C)cn1", "note": "(stereo unspecified)", "values": [
      {"measurement": "Percent Effect", "setting": "30 µM", "value": 19.68, "unit": "%"}
    ]},
    {"smiles": "COc1ccc(CC(=O)N2CCCC(n3cccn3)C2)cc1F", "note": "(stereo unspecified)", "values": [
      {"measurement": "Percent Effect", "setting": "30 µM", "value": 5.405, "unit": "%"}
    ]},
    {"smiles": "CNC(=O)c1sccc1S(=O)(=O)Nc1ccc(C)cc1", "values": [
      {"measurement": "Percent Effect", "setting": "30.3 µM, […]", "value": 8.63, "unit": "%"}
    ]},
    {"smiles": "CN1CCOC(CN(C(=O)Cc2ccccc2F)c2nccs2)C1", "note": "(stereo unspecified)", "values": [
      {"measurement": "Percent Effect", "setting": "30 µM, 30.03 µM", "value": -6.347, "unit": "%"}
    ]},
    {"smiles": "c1ccc(Cc2nc(CN3CCCC3Cn3cncn3)cs2)cc1", "note": "(stereo unspecified)", "values": [
      {"measurement": "Percent Effect", "setting": "30 µM", "value": -0.1933, "unit": "%"}
    ]},
    {"smiles": "Cc1ccc2nc(C3CCCN3Cc3cccc(CCN)c3)[nH]c2c1", "note": "(stereo unspecified)", "values": [
      {"measurement": "Percent Effect", "setting": "30.3 µM, […]", "value": 54.52, "unit": "%"}
    ]},
    {"smiles": "Cc1ccc2nc(C3CCCN3Cc3csc(C)n3)[nH]c2c1", "note": "(stereo unspecified)", "values": [
      {"measurement": "Percent Effect", "setting": "30.3 µM, […]", "value": 32.46, "unit": "%"}
    ]},
    {"smiles": "Cc1ccc2nc(C3CCCN3Cc3scnc3C)[nH]c2c1", "note": "(stereo unspecified)", "values": [
      {"measurement": "Percent Effect", "setting": "30.3 µM, […]", "value": 25.37, "unit": "%"}
    ]},
    {"smiles": "O=C1NCCN(Cc2ccoc2)C1CC(=O)N1CCc2sccc2C1", "note": "(stereo unspecified)", "values": [
      {"measurement": "Percent Effect", "setting": "30.3 µM, […]", "value": 23.18, "unit": "%"}
    ]},
    {"smiles": "CN(CC(=O)NC1(C)CCS(=O)(=O)C1)Cc1ccc(Br)cc1", "note": "(stereo unspecified)", "values": [
      {"measurement": "Percent Effect", "setting": "30 µM", "value": -0.9039, "unit": "%"}
    ]},
    {"smiles": "CN(C)C(=O)CN1CCC2(COCc3cnc(-c4cccnc4)nc32)C1.O=C(O)C(F)(F)F.O=C(O)C(F)(F)F", "note": "(stereo unspecified)", "values": [
      {"measurement": "Percent Effect", "setting": "30.3 µM, […]", "value": 71.1, "unit": "%"}
    ]},
    {"smiles": "CN(C)C(=O)CN1CCC2(COCc3cnc(-c4ccccc4)nc32)C1", "note": "(stereo unspecified)", "values": [
      {"measurement": "Percent Effect", "setting": "30.3 µM, […]", "value": 31.1, "unit": "%"}
    ]},
    {"smiles": "O=C(O)C(F)(F)F.c1cnc(N2CCC3(COCc4cnc(-c5cccnc5)nc43)C2)nc1", "note": "(stereo unspecified)", "values": [
      {"measurement": "Percent Effect", "setting": "30 µM, 30.03 µM", "value": 17.52, "unit": "%"}
    ]},
    {"smiles": "CN(C)C1CCN(C(=O)c2cccc(S(=O)(=O)NCC3(C)COC3)c2)C1", "note": "(stereo unspecified)", "values": [
      {"measurement": "Percent Effect", "setting": "30.3 µM, […]", "value": 28.53, "unit": "%"}
    ]},
    {"smiles": "CCn1cc(CN2CCCC(COc3ccccc3F)C2)cn1", "note": "(stereo unspecified)", "values": [
      {"measurement": "Percent Effect", "setting": "30.3 µM, […]", "value": 32.99, "unit": "%"}
    ]},
    {"smiles": "Cn1nccc1CN1CCCC(COc2ccccc2F)C1", "note": "(stereo unspecified)", "values": [
      {"measurement": "Percent Effect", "setting": "30.3 µM, […]", "value": 53.5, "unit": "%"}
    ]},
    {"smiles": "CC(C)n1c(C2CCCN(Cc3ccnn3C)C2)nc2ccccc21", "note": "(stereo unspecified)", "values": [
      {"measurement": "Percent Effect", "setting": "30 µM, 30.03 µM", "value": 7.956, "unit": "%"}
    ]},
    {"smiles": "COc1ccc(CN2Cc3[nH]nc(C(=O)N(C)C)c3C2)cc1", "values": [
      {"measurement": "Percent Effect", "setting": "30.3 µM, […]", "value": 5.856, "unit": "%"}
    ]},
    {"smiles": "COc1ccc(CCN(C)CCS(=O)(=O)c2ccc(Cl)cc2)cc1OC", "values": [
      {"measurement": "Percent Effect", "setting": "30.3 µM, […]", "value": 7.861, "unit": "%"}
    ]},
    {"smiles": "COc1ccc(CN(C)CCS(=O)(=O)c2ccc(Cl)cc2)cc1OC", "values": [
      {"measurement": "Percent Effect", "setting": "30.3 µM, […]", "value": 56.02, "unit": "%"}
    ]},
    {"smiles": "CCN(Cc1nccs1)Cc1cc(Cl)ccc1OC", "values": [
      {"measurement": "Percent Effect", "setting": "30.3 µM, […]", "value": -1.846, "unit": "%"}
    ]},
    {"smiles": "COCCN(C)Cc1ccc(OC)c(OC(F)F)c1", "values": [
      {"measurement": "Percent Effect", "setting": "30 µM, 30.03 µM", "value": 7.354, "unit": "%"}
    ]},
    {"smiles": "CCN(CCS(=O)(=O)c1ccc(Cl)cc1)Cc1ccc(OC)c(OC)c1", "values": [
      {"measurement": "Percent Effect", "setting": "30.3 µM, […]", "value": 54.72, "unit": "%"}
    ]},
    {"smiles": "COc1ccc(CCCN(C)C(=O)c2cc(Cl)c[nH]2)cc1OC", "values": [
      {"measurement": "Percent Effect", "setting": "30.3 µM, […]", "value": 32.32, "unit": "%"}
    ]},
    {"smiles": "Cc1cc(C)n(Cc2ccc(-c3noc(C(=O)NC[C@@H](C)O)n3)cc2)n1", "values": [
      {"measurement": "Percent Effect", "setting": "30.3 µM, […]", "value": 18.71, "unit": "%"}
    ]},
    {"smiles": "O=C(O)C(F)(F)F.O=C(O)C(F)(F)F.c1cnc(N2CCC3(CCN(Cc4ccncc4)CC3)CC2)nc1", "values": [
      {"measurement": "Percent Effect", "setting": "30 µM, 30.03 µM", "value": 38.21, "unit": "%"}
    ]},
    {"smiles": "Cc1nccn1CC1CCCN(S(=O)(=O)c2cnn(C)c2)C1", "note": "(stereo unspecified)", "values": [
      {"measurement": "Percent Effect", "setting": "30.3 µM, […]", "value": 12.01, "unit": "%"}
    ]},
    {"smiles": "O=C(N1CCOCC1)N1CCOC[C@H](Oc2ccc(C(F)(F)F)cc2)C1", "values": [
      {"measurement": "Percent Effect", "setting": "30.3 µM, […]", "value": -1.363, "unit": "%"}
    ]},
    {"smiles": "COc1cc(Cl)c(CN2CCC(C(N)=O)C2)cc1Cl", "note": "(stereo unspecified)", "values": [
      {"measurement": "Percent Effect", "setting": "30.3 µM, […]", "value": 31.88, "unit": "%"}
    ]}
  ]
}
